PolyA inh = yeast polyadenylation inhibition. S. cerevisiae SKY197-pL101 polyadenylation reporter, beta-gal luminescence; efflux-impaired pdr1/pdr3 knockout yeast; score 100 = 6 SD above DMSO. activity score, % at 12 µM. 300,000 tested, 0.02% active;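 active = lowest replicate activity score at least 50, where 100 means six control SD above control mean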;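 also: yeast exposed to compound for 9 h at 30 °C; higher score means more reporter readthrough which indicates perturbed polyadenylation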
IDE inh = cellular human IDE inhibition; P14735; HEK cells, FAbetaB cleavage, fluorescence polarization; inhibition, % at 5.59 µM; 320,000 tested, 0.41% active; AID 434962;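 active = percent inhibition above the average of all tested compounds plus 3 SD, set per screening campaign, cut at about 16% in these data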;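 also: IDE supplied by intact live HEK cells; FP after avidin binding of uncleaved biotin substrate so inhibition keeps polarization high; 0% = DMSO wells and 100% = 60 µM reference IDE inhibitor Ii1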
IDE cell activ = activators of human insulin-degrading enzyme in cells; P14735; HEK cells, FAbeta-B cleavage, fluorescence polarization; 0% vehicle, 100% cell-free pure enzyme wells; activation, % at 5.96 µM; 340,000 tested, 0.073% active; AID 493087;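 active = activation above the mean of all tested compounds plus 3 SD, set per screening campaign, cut at about 17% in these data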
CaV13 ICDI inh = Primary screen for inhibitors of IQ motif and Ca2+-dependent inactivation inhibitor domain binding in CACNA1D, Förster resonance energy transfer in living cells, …; 340,000 tested, 0.098% active; HEK cells, CFP/YFP FRET ICDI-IQ, plate reader, 10 min; percent FRET-ratio fall versus neutral wells; inhibition, % at 12.3 µM;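 active = mean replicate inhibition of at least 30% and at least 1% of replicates passing that level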;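 also: 0% = median of the neutral control wells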
ALR H2O2 inh = inhibitors of human sulfhydryl oxidase ALR. P55789. purified ALR, DTT oxidation, H2O2 HRP-luminol luminescence. inhibition, % (no concentration beside the values). 290,000 tested, 3.8% active;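 active = mean replicate inhibition above about 79%, with every replicate also reaching it, limit read from the data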
Target sequence (P55789 whole entry, looked up): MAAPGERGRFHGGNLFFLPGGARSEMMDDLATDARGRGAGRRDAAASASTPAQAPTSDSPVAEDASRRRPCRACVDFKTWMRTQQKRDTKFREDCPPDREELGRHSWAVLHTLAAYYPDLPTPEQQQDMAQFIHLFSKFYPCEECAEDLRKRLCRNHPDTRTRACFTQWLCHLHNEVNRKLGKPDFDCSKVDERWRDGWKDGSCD
PfM18AAP inh-1 = PfM18AAP enzyme inhibition; recombinant PfM18AAP, H-Glu-NHMec fluorogenic cleavage; inhibition, % at 7.35 µM; 290,000 tested, 1.2% active; AID 1822;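 active = inhibition above the campaign mean inhibition over all tested compounds plus 3 SD, cut at about 28% in these data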;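 also: 0% = plate median of test compound wells and 100% = 2 mM ZnCl2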
PfM18AAP inh-2 = PfM18AAP inhibition, confirmation; shares compounds with PfM18AAP inh-1; recombinant PfM18AAP, H-Glu-NHMec fluorogenic cleavage; inhibition, % at 7.35 µM; 2,400 tested, 28% active; AID 2170;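 active = mean inhibition over replicate wells above the hit cutoff set for the earlier primary screen, cut at about 29% in these data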;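 also: 0% = median of test compound wells and 100% = 2 mM ZnCl2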
CTSL1 counter = counter-screen for PFM18AAP inhibitors: confirmation of human cathepsin L inhibitors. 2,400 tested, under 10 active. inhibition, % at 5.96 µM. purified cathepsin L1, Z-Leu-Arg-MCA fluorescence. shares compounds with PfM18AAP inh-1;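 active = average inhibition across replicates above the hit cutoff set in the earlier primary screen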;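 also: 0% = median of test compound wells and 100% = Z-Phe-Ala-diazomethylketone 1 µM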
Target sequence (P07711 whole entry, looked up): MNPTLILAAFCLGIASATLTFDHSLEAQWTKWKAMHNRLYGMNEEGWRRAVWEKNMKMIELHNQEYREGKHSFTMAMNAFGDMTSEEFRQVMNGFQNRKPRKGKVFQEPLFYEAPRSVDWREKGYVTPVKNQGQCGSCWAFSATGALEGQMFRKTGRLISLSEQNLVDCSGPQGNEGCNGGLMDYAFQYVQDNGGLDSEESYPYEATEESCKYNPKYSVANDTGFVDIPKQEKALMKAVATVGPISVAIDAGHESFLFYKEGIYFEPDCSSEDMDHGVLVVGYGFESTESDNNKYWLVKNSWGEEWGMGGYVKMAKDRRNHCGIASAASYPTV
The depositor's hits bear a star; / = no result given. Sampled rows, rich in hits. Any-hit rate of the full collection: about 4.1%.

SMILES | PolyA inh | IDE inh | IDE cell activ | CaV13 ICDI inh | ALR H2O2 inh | PfM18AAP inh-1 | PfM18AAP inh-2 | CTSL1 counter
O=C(O)c1cc(S(=O)(=O)O)cc(Nc2c3ccccc3nc3ccccc23)c1O | -17 | -1 | 4 | -3 | 31 | 35* | -27 | 0
O=c1c(-c2ccc([N+](=O)[O-])cc2)coc2c(O)c(O)ccc12 | -20 | 1 | 9 | -13 | 9 | 45* | 25 | -2
CCCOc1ccc(C2C(C(=O)/C=C/c3ccco3)=C(O)C(=O)N2CCN2CCOCC2)cc1OC (stereo not drawn) | -9 | -8 | -5 | -3 | 0 | 33* | -38 | 1
CCN(CCCNC(=O)C1CCN(S(=O)(=O)c2cnc[nH]2)CC1)c1cccc(C)c1 | 20 | 1 | -1 | -4 | 99* | 51* | -34 | -1
COCCCNC(=S)NNC(=O)c1ccoc1C | 13 | 5 | 3 | -4 | 42 | 33* | -8 | -1
CC(C)N(C(C)C)S(=O)(=O)c1ccc(NN)nc1 | -8 | -1 | 10 | -2 | 6 | 38* | 37* | 3
COc1ccc(OC)c(/C=N/Nc2nncn2/N=C/c2cc(OC)ccc2OC)c1 | 12 | 2 | -3 | -3 | -3 | 51* | -44 | 1
COc1cccc(-c2csc(N3CCN(C(=O)Nc4ccccc4Cl)CC3)n2)c1 | -11 | 2 | 0 | -7 | -4 | 3 | / | /
O=C(NCC1CCCO1)c1ccc2c(c1)N(Cc1ccccc1)C(=O)CS2=O (stereo not drawn) | -5 | -1 | -3 | -7 | -13 | 42* | -63 | -5
CN(c1ccc(O)cc1)c1nc(-c2cccs2)cs1 | -17 | 1 | -11 | -5 | 98* | 39* | -5 | 1
CCOC(=O)N1CCC(NC(=O)c2ccc3c(c2)sc2nc(-c4ccccc4)cn23)CC1 | / | 15 | -14 | -4 | -3 | 40* | -17 | 0
Cc1cccc(/N=C/c2c(O)n(Cc3ccc4c(c3)OCO4)c(=O)c3ccccc23)n1 | -12 | 4 | 1 | -3 | 1 | -6 | / | /
CCc1ccc(NC(=S)Nn2cnnc2)cc1 | 6 | 0 | -4 | -6 | 6 | 76* | 64* | 1
COCC(=O)Nc1ccc(Nc2ccccc2)cc1 | 1 | -2 | -1 | 12 | / | 8 | / | /
COc1ccc(C(=O)Nn2cnnc2)cc1 | 7 | 5 | 1 | -3 | -7 | 26 | / | /
COC(=O)N(C)C[C@H]1OCc2cn(nn2)CCCC(=O)N([C@H](C)CO)C[C@@H]1C | / | / | / | -4 | / | / | / | /
Oc1ccc(/C=N/NC(=S)NCCN2CCOCC2)c(O)c1 | -4 | -4 | 4 | -4 | / | 52* | 27 | 12
COc1ccc(/C=N/n2cnn(Cc3ccccc3Cl)c2=S)cc1 | -5 | 4 | 4 | -8 | -10 | 34* | -50 | -3
CCN(CC)C(=O)c1ccc2c(c1)N(Cc1ccccc1)C(=O)CS2=O (stereo not drawn) | -11 | -3 | 4 | -10 | -5 | 54* | -25 | -3
Cc1ccccc1C(=O)O/N=C/c1c(N2CCOCC2)n(C)c2ccccc12 | -24 | -1 | 4 | -3 | 6 | -28 | / | /
O=C(NNc1cccc(Cl)n1)Nc1ccccc1F | 7 | 2 | 4 | -2 | 15 | 53* | 41* | 0
O=C(c1ccc(Cl)cc1)c1c[nH]cc1-c1ccccc1 | -5 | -1 | 7 | -4 | / | 37* | -43 | 1
CCOc1ccc(C2C(C#N)=C(N)SC(N)=C2C#N)c(OCC)c1 | 16 | 11 | -9 | / | 10 | 10 | / | /
Cc1ccc(C(=O)NC(=S)NNC(=O)CCN2CCOCC2)cc1 | 3 | -3 | 1 | -7 | 98* | 38* | -19 | -3
O=C(NNc1cccc(Cl)n1)c1c(Cl)cccc1Cl | -3 | 4 | 3 | -5 | -2 | 56* | 27 | 4
SMILES | PolyA inh | IDE inh | IDE cell activ | CaV13 ICDI inh | ALR H2O2 inh | PfM18AAP inh-1 | PfM18AAP inh-2 | CTSL1 counter
COC(=O)c1c(NS(C)(=O)=O)sc2c1CCCC2 | -25 | -4 | -3 | -1 | 65 | 12 | / | /
CCOC(=O)c1c(C)[nH]c(C)c1S(=O)(=O)N(C)Cc1ccco1 | 6 | -6 | 3 | -5 | -1 | -10 | / | /
CN(C)C(CNC(=O)C1CCN(S(=O)(=O)c2cccc(Cl)c2Cl)CC1)c1ccccc1 (stereo not drawn) | 10 | -1 | 3 | -3 | -21 | -5 | / | /
NNC(=O)c1ccc(CSc2nc3ccccc3s2)cc1 | -8 | 2 | 0 | -3 | -16 | 6 | / | /
O=C(O)CCC(=O)Nc1ccc(Cc2ccc(NC(=O)CCC(=O)O)c(O)c2)cc1O | 0 | 2 | 2 | -5 | 48 | 58* | -6 | 0
COc1ccccc1-n1cc(-c2ccc([N+](=O)[O-])cc2)[nH]c1=S | -11 | -1 | -1 | -19 | 1 | 32* | 22 | -1
CC(=O)Nc1cccc(-c2ccnc3c2CC(C)(C(=O)NCc2cccs2)O3)c1 (stereo not drawn) | / | / | / | -6 | / | / | / | /
Cc1cccc(COCC(Cc2ccccc2)N2CCN(C(=O)c3cccc(Cl)c3)CCC2=O)c1 (stereo not drawn) | 4 | 0 | 4 | -10 | -12 | 0 | / | /
O=[N+]([O-])c1ccc(-c2cn(-c3ccccc3)c(=S)[nH]2)cc1 | -8 | 2 | 1 | -4 | -2 | 27 | / | /
CSc1nc(C)cc(Oc2ccc(=O)n(C)n2)n1 | 34 | -3 | -2 | -6 | -6 | 1 | / | /
CCOC(=O)Cc1cnc(NC(=O)CSc2nc(C(C)C)cc(=O)[nH]2)s1 | -6 | 1 | 2 | -4 | 68 | 14 | / | /
Cc1cc(O)c(/C=N/Nc2cccc(Cl)c2)c(=O)o1 | -29 | 0 | 6 | 0 | / | -1 | / | /
Cc1cc2c(=O)oc(-c3ccc(Br)cc3)nc2s1 | -25 | -1 | 7 | -4 | 31 | -2 | / | /
CNC(=S)NNc1ccccc1[N+](=O)[O-] | 38 | -6 | 4 | 2 | 98* | 57* | 61* | 1
O=C(COc1ccccc1[N+](=O)[O-])N/N=C/c1ccc(O)c([N+](=O)[O-])c1 | -20 | 4 | 5 | 4 | -7 | 2 | / | /
c1ccc2c(c1)Nc1nccnc1S2 | / | -2 | -8 | -14 | 7 | 36* | 4 | -7
CCCn1c(=NC(=O)c2ccco2)c(C(=O)OCC)cc2c(=O)n3ccccc3nc21 | 18 | 0 | 3 | / | 0 | 27 | / | /
COc1ccccc1CNC(=O)C(=O)NCC1CCCN1S(=O)(=O)c1cc(C)ccc1C (stereo not drawn) | / | / | / | 8 | / | / | / | /
